The values that follow come from PubChem BioAssay (NCI).

About 79,000 compounds went through this panel and 15% of them were active in at least one assay; those are over-represented in the sample as a whole. Unmarked numbers belong to inactive results. Activity calls are given as the source filed them. Cut-off read from the data, not from the text of the source: active = growth inhibition above about 70%; inactive = the rest.

A short description of experiment [1]: NCI Yeast Anticancer Drug Screen. Data for the rad50 strain (AID 155).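 Note: 0% = growth of vehicle-only cultures of the same strain.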 The conditions noted are these: S. cerevisiae rad50 strain growth inhibition, active compounds read high. In short, it runs like this:
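A DNA repair-deficient yeast mutant serves as the test organism; compound-induced growth inhibition is calculated against vehicle-treated cells.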

Experiment [2] can be described thus: NCI Yeast Anticancer Drug Screen. Data for the mec2-1 strain (AID 157). The conditions noted are these: S. cerevisiae mec2-1 strain, active compounds read high. In short, it runs like this: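 Yeast mec2-1 mutant treated with compound. Readout: growth inhibition vs vehicle controls.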
Experiment [3] in a line: NCI Yeast Anticancer Drug Screen. Data for the sgs1 mgt1 strain (AID 161).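 Note: 0% = growth of cultures given vehicle only.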 The conditions noted are these: S. cerevisiae sgs1 mgt1 strain, active compounds read high. The gist of the method: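 Read-out: growth inhibition vs vehicle controls. Cells: mutant yeast strain deficient in DNA damage repair.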
Experiment [4] can be described thus: NCI Yeast Anticancer Drug Screen. Data for the cln2 rad14 strain (AID 165).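 Note: 0% = growth equal to vehicle treated cultures.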 The conditions noted are these: S. cerevisiae cln2 rad14 strain, active compounds read high. The gist of the method:
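cln2 rad14 yeast strain; compound exposure; growth inhibition read vs vehicle controls.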

Experiment [5] in a line: NCI Yeast Anticancer Drug Screen. Data for the bub3 strain (AID 167). The settings on record: S. cerevisiae bub3 mutant strain, active compounds read high. The gist of the method: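 Inhibition values come from growth of compound-treated mutant yeast normalised to vehicle-treated controls.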
Experiment [6] can be described thus: NCI Yeast Anticancer Drug Screen. Data for the mlh1 rad18 strain (AID 175). The settings on record: S. cerevisiae mlh1 rad18 strain growth inhibition, active compounds read high. The gist of the method:
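Yeast w/ defined DNA-repair lesions; compound exposure; growth vs vehicle controls → % inhibition.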

Where [7] appears, read: at 5.0 µM (retest, dose inferred, filed as 0.5).
The mark [8] stands for this setting: at 50.0 µM (retest, dose inferred, filed as 5.0).

In the case of `N#CC(C#N)=Cc1ccc(Cl)o1`, the growth inhibition in experiment [1] (setting [7]) was 2%; in experiment [1] (setting [8]) it was 54%; in experiment [1] (at 50.0 µM), 59.6%; in experiment [2] (setting [7]), 4%; in experiment [2] (setting [8]), 47%; in experiment [2] (at 50.0 µM) it was 50%. Moreover, the growth inhibition in experiment [3] (setting [7]) was 2%; in experiment [3] (setting [8]), 24%; in experiment [3] (at 50.0 µM), 61.8%; in experiment [4] (setting [7]), -6%; in experiment [4] (setting [8]), 26%; in experiment [4] (at 50.0 µM), 42.4%. Besides, the growth inhibition was -2% in experiment [5] (setting [7]); 35% in experiment [5] (setting [8]); 45% in experiment [5] (at 50.0 µM); 1% in experiment [6] (setting [7]); 29% in experiment [6] (setting [8]); 82.8% (active) in experiment [6] (at 50.0 µM).

In the case of `Oc1c(I)cc(I)cc1I`, the growth inhibition in experiment [1] (setting [7]) is -6%; in experiment [1] (setting [8]) it was 91% (active); in experiment [1] (at 50.0 µM), 38%; in experiment [2] (setting [7]), -3%; in experiment [2] (setting [8]), 95% (active); in experiment [2] (at 50.0 µM), 43%. Further, the growth inhibition in experiment [3] (setting [7]) is -9%; in experiment [3] (setting [8]) it was 53%; in experiment [3] (at 50.0 µM), 7.7%; in experiment [4] (setting [7]) it was -4%; in experiment [4] (setting [8]), 94% (active); in experiment [4] (at 50.0 µM), -32.6%. The growth inhibition is -5% in experiment [5] (setting [7]); 82% (active) in experiment [5] (setting [8]); 67.6% in experiment [5] (at 50.0 µM); -3% in experiment [6] (setting [7]); 92% (active) in experiment [6] (setting [8]); 63.4% in experiment [6] (at 50.0 µM).

In the case of `O=c1s[se]c2ccccc12`, the growth inhibition in experiment [1] (setting [7]) was 27%; in experiment [1] (setting [8]), 98% (active); in experiment [1] (at 50.0 µM) it was 84.2% (active); in experiment [2] (setting [7]) it was 13%; in experiment [2] (setting [8]), 99% (active); in experiment [2] (at 50.0 µM), 87.1% (active). The growth inhibition in experiment [3] (setting [7]) is 17%; in experiment [3] (setting [8]), 99% (active); in experiment [3] (at 50.0 µM), 90.1% (active); in experiment [4] (setting [7]), 21%; in experiment [4] (setting [8]), 98% (active); in experiment [4] (at 50.0 µM) it was 92.2% (active). The growth inhibition in experiment [5] (setting [7]) was -2%; in experiment [5] (setting [8]), 99% (active); in experiment [5] (at 50.0 µM), 89.8% (active); in experiment [6] (setting [7]), 25%; in experiment [6] (setting [8]), 97% (active); in experiment [6] (at 50.0 µM), 91.9% (active).

Consider `CC[C@@]1(O)C[C@H](OC2CC(N(C)C)C(O)C(C)O2)c2c(cc3c(c2O)C(=O)c2c(O)ccc(O)c2C3=O)[C@H]1C(=O)OC` (stereo not given in full), for which the growth inhibition is 96% (active) in experiment [1] (setting [7]); 98% (active) in experiment [1] (setting [8]); 91.1% (active) in experiment [1] (at 50.0 µM); 77% (active) in experiment [2] (setting [7]); 98% (active) in experiment [2] (setting [8]); 92.1% (active) in experiment [2] (at 50.0 µM). Moreover, the growth inhibition in experiment [3] (setting [7]) is 88% (active); in experiment [3] (setting [8]), 99% (active); in experiment [3] (at 50.0 µM), 92.5% (active); in experiment [4] (setting [7]), 82% (active); in experiment [4] (setting [8]) it was 99% (active); in experiment [4] (at 50.0 µM) it was 88.7% (active). In addition, the growth inhibition in experiment [5] (setting [7]) is 88% (active); in experiment [5] (setting [8]), 99% (active); in experiment [5] (at 50.0 µM), 91.2% (active); in experiment [6] (setting [7]) it was 94% (active); in experiment [6] (setting [8]), 98% (active); in experiment [6] (at 50.0 µM), 93.2% (active).

For the molecule `CO[C@@]12[C@@H]3N[C@@H]3CN1C1=C(C(=O)C(N(C)c3ccc(O)cc3)=C(C)C1=O)[C@@H]2COC(N)=O`, the growth inhibition is 21% in experiment [1] (setting [7]); 64% in experiment [1] (setting [8]); 81.9% (active) in experiment [1] (at 50.0 µM); 24% in experiment [2] (setting [7]); 70% (active) in experiment [2] (setting [8]); 76% (active) in experiment [2] (at 50.0 µM). For the same molecule, the growth inhibition was -7% in experiment [3] (setting [7]); 44% in experiment [3] (setting [8]); 68.4% in experiment [3] (at 50.0 µM); 1% in experiment [4] (setting [7]); 62% in experiment [4] (setting [8]); 65% in experiment [4] (at 50.0 µM). In addition, the growth inhibition was -5% in experiment [5] (setting [7]); 30% in experiment [5] (setting [8]); 53.2% in experiment [5] (at 50.0 µM); 33% in experiment [6] (setting [7]); 96% (active) in experiment [6] (setting [8]); 83.2% (active) in experiment [6] (at 50.0 µM).

With `CC1c2c(n(C)c3ccccc23)C2CCC3(CO3)C1N2Cc1ccccc1` (stereo not given), the growth inhibition was 25% in experiment [1] (setting [7]); 97% (active) in experiment [1] (setting [8]); 90.5% (active) in experiment [1] (at 50.0 µM); 22% in experiment [2] (setting [7]); 99% (active) in experiment [2] (setting [8]); 92% (active) in experiment [2] (at 50.0 µM). Moreover, the growth inhibition in experiment [3] (setting [7]) was 42%; in experiment [3] (setting [8]), 99% (active); in experiment [3] (at 50.0 µM) it was 93.3% (active); in experiment [4] (setting [7]), 24%; in experiment [4] (setting [8]), 98% (active); in experiment [4] (at 50.0 µM) it was 90% (active). For the same molecule, the growth inhibition in experiment [5] (setting [7]) was 26%; in experiment [5] (setting [8]) it was 99% (active); in experiment [5] (at 50.0 µM) it was 92.5% (active); in experiment [6] (setting [7]) it was 35%; in experiment [6] (setting [8]), 98% (active); in experiment [6] (at 50.0 µM) it was 92.2% (active).

Turning to `COC(=O)c1ccc([As]=O)cc1N` (stereo not given), the growth inhibition in experiment [1] (setting [7]) was 2%; in experiment [1] (setting [8]) it was 6%; in experiment [1] (at 50.0 µM), 98.7% (active); in experiment [2] (setting [7]), 1%; in experiment [2] (setting [8]), 4%; in experiment [2] (at 50.0 µM), 99.5% (active). For the same molecule, the growth inhibition in experiment [3] (setting [7]) is -1%; in experiment [3] (setting [8]) it was 4%; in experiment [3] (at 50.0 µM), 99.3% (active); in experiment [4] (setting [7]) it was -2%; in experiment [4] (setting [8]), -6%; in experiment [4] (at 50.0 µM) it was 98.5% (active). The growth inhibition in experiment [5] (setting [7]) is 3%; in experiment [5] (setting [8]) it was 2%; in experiment [5] (at 50.0 µM), 98.8% (active); in experiment [6] (setting [7]), 2%; in experiment [6] (setting [8]), 7%; in experiment [6] (at 50.0 µM), 99% (active).

`CC1CCCC[N-]1.CC1CCCC[N-]1.N#C[S-].N#C[S-].[Cd]` (stereo not given): the growth inhibition in experiment [1] (setting [7]) is 20%; in experiment [1] (setting [8]), 87% (active); in experiment [1] (at 50.0 µM) it was 93.2% (active); in experiment [2] (setting [7]) it was 9%; in experiment [2] (setting [8]), 52%; in experiment [2] (at 50.0 µM), 66.7%. For the same molecule, the growth inhibition is 12% in experiment [3] (setting [7]); 36% in experiment [3] (setting [8]); 70.7% (active) in experiment [3] (at 50.0 µM); 7% in experiment [4] (setting [7]); 69% in experiment [4] (setting [8]); 58% in experiment [4] (at 50.0 µM). Besides, the growth inhibition in experiment [5] (setting [7]) was 10%; in experiment [5] (setting [8]), 26%; in experiment [5] (at 50.0 µM) it was 67.7%; in experiment [6] (setting [7]), 16%; in experiment [6] (setting [8]), 39%; in experiment [6] (at 50.0 µM), 73% (active).

For the molecule `CC/C=C/c1cc2c(cc1O)CCC1C2CC[C@@]2(C)C1CC[C@@H]2O` (stereo not given in full), the growth inhibition was -16% in experiment [1] (setting [7]); 98% (active) in experiment [1] (setting [8]); 78% (active) in experiment [1] (at 50.0 µM); -15% in experiment [2] (setting [7]); 98% (active) in experiment [2] (setting [8]); 81.7% (active) in experiment [2] (at 50.0 µM). Further, the growth inhibition in experiment [3] (setting [7]) was -23%; in experiment [3] (setting [8]) it was 97% (active); in experiment [3] (at 50.0 µM), 88.6% (active); in experiment [4] (setting [7]), -24%; in experiment [4] (setting [8]) it was 98% (active); in experiment [4] (at 50.0 µM), 88.7% (active). Further, the growth inhibition was -23% in experiment [5] (setting [7]); 98% (active) in experiment [5] (setting [8]); 88.5% (active) in experiment [5] (at 50.0 µM); -16% in experiment [6] (setting [7]); 98% (active) in experiment [6] (setting [8]); 90.5% (active) in experiment [6] (at 50.0 µM).

Regarding `O=NN(CC(=O)O)c1ncccn1`, the growth inhibition in experiment [1] (setting [7]) is -1%; in experiment [1] (setting [8]), 0%; in experiment [1] (at 50.0 µM), -6.25%; in experiment [2] (setting [7]), -3%; in experiment [2] (setting [8]), 0%; in experiment [2] (at 50.0 µM), 1.45%. In addition, the growth inhibition was -2% in experiment [3] (setting [7]); -3% in experiment [3] (setting [8]); -8.05% in experiment [3] (at 50.0 µM); -6% in experiment [4] (setting [7]); 1% in experiment [4] (setting [8]); 36.7% in experiment [4] (at 50.0 µM). The growth inhibition in experiment [5] (setting [7]) is -2%; in experiment [5] (setting [8]), 0%; in experiment [5] (at 50.0 µM), -13.4%; in experiment [6] (setting [7]), -1%; in experiment [6] (setting [8]), -2%; in experiment [6] (at 50.0 µM) it was 29.4%.
